Laboratory results published in paper PMC5540273 (PLoS ONE, 2017).

What follows are compounds tested on TESK1. Settings: concentration: 1 μM, replicates: in singlicate; n = 1.
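Note: KINOMEscan kinase panel screen.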

SMILES	%Inh
Cl.Nc1ncnc2occ(-c3ccc(NC(=O)Nc4cc(C(F)(F)F)ccc4F)cc3)c12 [SB-707548]	17%
O=C(NOCC1CC1)c1ccc(F)c(F)c1Nc1ccc(I)cc1Cl	4%
CCc1ccnc(/C=C/c2n[nH]c3cc(Sc4ccccc4C(=O)NC)ccc23)c1	8%
CN1c2ccc(CNc3ccc(F)cc3)cc2-c2c(cnn2C)S1(=O)=O	0%
COc1cc2c(cc1OC[C@@H](O)CO)ncc1c3ccc(C#N)cc3[nH]c21	0%
COc1ccc(S(=O)(=O)NC2CCN(c3cc(C)nc(Nc4cccc(C#N)c4)n3)CC2)cc1.O=C(O)C(F)(F)F [GSK1653539]	5%
Cc1ccc(NC(=O)c2ccnc(N3CCN(C)CC3)c2)cc1-c1ccc(C(=O)NCC2CC2)cc1 [GW775604]	0%
Cc1c2ccc(N(C)c3ccnc(Nc4cccc(S(N)(=O)=O)c4)n3)cc2nn1Cc1ccccc1.Cl.Cl [GW787226]	15%
CC(=O)Nc1ccc(COc2ccc(Nc3ccnc4cc(-c5ccccn5)ccc34)cc2)cc1.Cl [GW440148]	9%
Cc1nnc(-c2ccc3occ(-c4ccc(C(C)O)cc4)c3c2)o1 (stereo not drawn)	3%
CNc1ncnc2[nH]ncc12 [SKF-18355]	10%
Cn1cc(-c2ccc3c(c2)CCN3C(=O)Cc2ccccc2Cl)c2c(N)ncnc21 [GSK2608885]	43%
Cc1cccc(-c2nc(-c3ccc(S(C)(=O)=O)cc3)sc2-c2ccncc2)c1	0%
O=C1NC(=O)C(N2CCc3ccccc32)=C1c1cccc(Cl)c1 [SB-408010]	30%
Cc1cccc(Cn2ccn3c(=O)cc(N4CCOCC4)nc23)c1 [GSK2297542]	39%
Cl.Oc1cccc(Nc2ccnc3cc(-c4ccncc4)ccc23)c1 [GW494601]	16%
O=c1cc(N2CCOCC2)nc2n(Cc3cccc(F)c3)ccn12 [GSK2297430]	19%
CC(C)(C)n1cnc2c(N)ncnc21 [SKF-97359]	0%

SMILES	%Inh
Fc1ccc(-c2nn3c(OCC(F)(F)F)cccc3c2-c2ccncc2)cc1 [GW514784]	13%
CSc1ccc(-c2cc3ncnc(SCC(=O)O)c3s2)cc1	0%
[2H]C([2H])(c1cccc(C(F)(F)F)c1C)n1ccn2c(=O)nc(N3CCOCC3)cc12 [GSK2336394]	26%
Cc1ccc(C(=O)NCC(N)=O)cc1-n1c(C)cc(OCc2ccc(F)cc2F)c(Br)c1=O	31%
COc1cc2ncn(-c3cc(OCc4sccc4Cl)c(C(N)=O)s3)c2cc1OC [GSK448459]	0%
O=C(NCCNc1ccnc(Nc2ccc(F)cc2)n1)c1cc2ccccc2s1 [GSK1379874]	97.2%
O=C(NCCNc1ccnc(Nc2ccc(F)cc2)n1)Nc1ccccc1F [GSK1379880]	0%
CCn1cnc2c(N)ncnc21 [GW345098]	4%
Cc1cn2c(=O)cc(N3CCOCC3)nc2n1Cc1cccc(Cl)c1Cl [GSK2334006]	17%
CN(C(=O)c1ccc(-c2cc(-c3c[nH]nc3-c3ccccn3)ccn2)cc1)C1CCOCC1 [GW810083]	1%
COC(=O)Nc1nc2cc(Oc3ccc(NC(=O)Nc4cc(F)ccc4F)cc3)ccc2[nH]1.Cl [GW701424]	73%
COc1ccc(CNC(=O)NC2CCN(c3ccnc(Nc4ccc(OC)cc4)n3)C2)cc1 (stereo not drawn) [GSK1379727]	16%
Cc1cccc(-c2nc(Nc3ccc4ncsc4c3)c3ccccc3n2)n1 [GW867588]	0%
NS(=O)(=O)c1cccc(-c2ccc3ncc(N4CCOCC4)nc3c2)c1 [GSK1535721]	0%
C[C@@H](Oc1cc(-n2cnc3ccc(NC(=O)NC(C)(C)C)cc32)sc1C(N)=O)c1ccccc1Cl [GSK346294]	0%
COc1ccc(Nc2nccc(N3CCC(NC(=O)Nc4cccc(C(C)=O)c4)C3)n2)cc1 (stereo not drawn) [GSK1379731]	30%
Cc1nnc(-c2ccc3ncc(-c4ccc(S(C)=O)cc4)n3c2)o1 (stereo not drawn)	0%

What follows are compounds tested on TGFBR1. Settings: concentration: 1 μM, replicates: in singlicate; n = 1.

SMILES	%Inh
Cl.Nc1ncnc2occ(-c3ccc(NC(=O)Nc4cc(C(F)(F)F)ccc4F)cc3)c12 [SB-707548]	33%
O=C(NOCC1CC1)c1ccc(F)c(F)c1Nc1ccc(I)cc1Cl	0%
CCc1ccnc(/C=C/c2n[nH]c3cc(Sc4ccccc4C(=O)NC)ccc23)c1	0%
CN1c2ccc(CNc3ccc(F)cc3)cc2-c2c(cnn2C)S1(=O)=O	0%
COc1cc2c(cc1OC[C@@H](O)CO)ncc1c3ccc(C#N)cc3[nH]c21	23%
COc1ccc(S(=O)(=O)NC2CCN(c3cc(C)nc(Nc4cccc(C#N)c4)n3)CC2)cc1.O=C(O)C(F)(F)F [GSK1653539]	0%
Cc1ccc(NC(=O)c2ccnc(N3CCN(C)CC3)c2)cc1-c1ccc(C(=O)NCC2CC2)cc1 [GW775604]	25%
Cc1c2ccc(N(C)c3ccnc(Nc4cccc(S(N)(=O)=O)c4)n3)cc2nn1Cc1ccccc1.Cl.Cl [GW787226]	0%
CC(=O)Nc1ccc(COc2ccc(Nc3ccnc4cc(-c5ccccn5)ccc34)cc2)cc1.Cl [GW440148]	8%
NCCNS(=O)(=O)c1ccc(-c2ccnc3[nH]ccc23)cc1 [GSK977617]	0%
Cc1nnc(-c2ccc3occ(-c4ccc(C(C)O)cc4)c3c2)o1 (stereo not drawn)	3%
CNc1ncnc2[nH]ncc12 [SKF-18355]	47%
Cn1cc(-c2ccc3c(c2)CCN3C(=O)Cc2ccccc2Cl)c2c(N)ncnc21 [GSK2608885]	8%
Cc1cccc(-c2nc(-c3ccc(S(C)(=O)=O)cc3)sc2-c2ccncc2)c1	16%
O=C1NC(=O)C(N2CCc3ccccc32)=C1c1cccc(Cl)c1 [SB-408010]	0%
Cc1cccc(Cn2ccn3c(=O)cc(N4CCOCC4)nc23)c1 [GSK2297542]	3%
Cl.Oc1cccc(Nc2ccnc3cc(-c4ccncc4)ccc23)c1 [GW494601]	76%

SMILES	%Inh
O=c1cc(N2CCOCC2)nc2n(Cc3cccc(F)c3)ccn12 [GSK2297430]	0%
CC(C)(C)n1cnc2c(N)ncnc21 [SKF-97359]	30%
Fc1ccc(-c2nn3c(OCC(F)(F)F)cccc3c2-c2ccncc2)cc1 [GW514784]	39%
CSc1ccc(-c2cc3ncnc(SCC(=O)O)c3s2)cc1	0%
[2H]C([2H])(c1cccc(C(F)(F)F)c1C)n1ccn2c(=O)nc(N3CCOCC3)cc12 [GSK2336394]	5%
Cc1ccc(C(=O)NCC(N)=O)cc1-n1c(C)cc(OCc2ccc(F)cc2F)c(Br)c1=O	36%
COc1cc2ncn(-c3cc(OCc4sccc4Cl)c(C(N)=O)s3)c2cc1OC [GSK448459]	11%
O=C(NCCNc1ccnc(Nc2ccc(F)cc2)n1)c1cc2ccccc2s1 [GSK1379874]	7%
O=C(NCCNc1ccnc(Nc2ccc(F)cc2)n1)Nc1ccccc1F [GSK1379880]	0%
CCn1cnc2c(N)ncnc21 [GW345098]	0%
Cc1cn2c(=O)cc(N3CCOCC3)nc2n1Cc1cccc(Cl)c1Cl [GSK2334006]	15%
COC(=O)Nc1nc2cc(Oc3ccc(NC(=O)Nc4cc(F)ccc4F)cc3)ccc2[nH]1.Cl [GW701424]	27%
COc1ccc(CNC(=O)NC2CCN(c3ccnc(Nc4ccc(OC)cc4)n3)C2)cc1 (stereo not drawn) [GSK1379727]	38%
NS(=O)(=O)c1cccc(-c2ccc3ncc(N4CCOCC4)nc3c2)c1 [GSK1535721]	6%
C[C@@H](Oc1cc(-n2cnc3ccc(NC(=O)NC(C)(C)C)cc32)sc1C(N)=O)c1ccccc1Cl [GSK346294]	0%
COc1ccc(Nc2nccc(N3CCC(NC(=O)Nc4cccc(C(C)=O)c4)C3)n2)cc1 (stereo not drawn) [GSK1379731]	0%
Cc1nnc(-c2ccc3ncc(-c4ccc(S(C)=O)cc4)n3c2)o1 (stereo not drawn)	9%
